Laboratory results: PubChem BioAssay
Active and inactive are the calls of the source.

Columns and labels:
[1] = system: Plasmodium falciparum Sir2 (PF13_0152, Sir2A); test: pfSir2 binders on small-molecule microarrays, primary screen, biochemical, small-molecule microarray, 635 nm fluorescence (AID 1098); conditions: small-molecule microarray binding, fluorescence 635 nm; higher = more signal;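 further: score merges spot fluorescence intensity with its signal-to-noise ratio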
[2] = small-molecule microarray binders of probe aDKK1, primary screen, biochemical, biotinylated probe, 635/667 nm fluorescence (AID 1099); conditions: higher = more signal;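 further: score merges 667nm spot fluorescence with signal to noise across triplicate slides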
[3] = small-molecule microarray binders of probe aCHRDL2, primary screen, biochemical, biotinylated probe, 635/667 nm fluorescence (AID 1100); conditions: higher = more signal
[4] = splicing luciferase reporter signal modulators, primary screen, spliceosome inhibition project, cell-based, HEK293, splice +/- reporter (AID 1101); conditions: luminescence, 24 h, higher = more signal, called active from +8 up or from −8 down;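 further: HEK293 cells carrying a splicing-competent luciferase reporter gene; test concentration not given here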
[5] = biological target: Fibroblast growth factor 10 (Homo sapiens) (UniProt O15520); test: FGF10 binders on small-molecule microarrays, primary screen, biochemical, small-molecule microarray, 635 nm fluorescence (AID 1102); conditions: FGF10 binding, fluorescence 635 nm, higher = more signal
[6] = system: glycogen synthase kinase-3 (GSK3A per assay name; protocol says GSK3B); test: GSK3 binders on small-molecule microarrays, primary screen, biochemical, small-molecule microarray, 635 nm fluorescence, GSK3A (AID 1103); conditions: small-molecule microarray binding, fluorescence 635 nm; higher = more signal; further: the record names both GSK3A and GSK3B
[7] = biological target: Epidermal growth factor receptor (Homo sapiens) (UniProt P00533); test: EGFR binders on small-molecule microarrays, primary screen, biochemical, small-molecule microarray, 635 nm fluorescence (AID 1104); conditions: EGFR binding, higher = more signal;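 further: score merges 667 nm emission intensity with spot signal to noise over triplicate slides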
[8] = biological target: Follistatin-related protein 3 (Homo sapiens) (UniProt O95633); test: FSTL3 binders on small-molecule microarrays, primary screen, biochemical, small-molecule microarray, 635 nm fluorescence (AID 1105); conditions: FSTL3 binding, higher = more signal;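 further: score merges emission near 667 nm and signal to noise per printed spot across three slides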
[9] = biological target: Dickkopf-related protein 1 (Homo sapiens) (UniProt O94907); test: DKK1 binders on small-molecule microarrays, primary screen, biochemical, small-molecule microarray, 635 nm fluorescence scan (AID 1106); conditions: DKK1 binding, higher = more signal;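 further: score merges emission near 667 nm with signal to noise over three replicate slides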
[10] = system: Inhibin beta A chain (activin A); test: INHBA (activin A) binders on microarrays, primary screen, biochemical, small-molecule microarray, 635 nm fluorescence scan (AID 1107); conditions: small-molecule microarray binding, higher = more signal;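 further: mouse activin A protein probed at 4.33 µg/mL on printed slides; score merges bound-protein fluorescence near 667 nm with spot signal-to-noise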
[11] = system: Human papillomavirus type 1a protein E7 (residues 44-93); test: HPV1a E7 fragment binders on microarrays, primary screen, biochemical, small-molecule microarray, residues 44-93, 635 nm fluorescence (AID 1108); conditions: small-molecule microarray binding, fluorescence 635 nm; higher = more signal;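 further: E7 fragment applied at 1 µg/mL in TBST for 1 h at 4 C; score combines spot fluorescence with its signal to noise ratio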
[12] = modulators of HCV replicon luciferase signal, primary screen, HCV replication inhibitor project, Huh7 cells, luciferase reporter (AID 1109); conditions: 48 h, higher = more signal;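 further: huh7 hepatoma cells harbouring a luciferase neomycin HCV replicon reporter; luciferase luminescence as measure of HCV replicon replication; test concentration not given here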
[13] = biological target: Left-right determination factor 2 (Homo sapiens) (UniProt O00292); test: LEFTY2 binders on small-molecule microarrays, primary screen, biochemical, small-molecule microarray, 635 nm fluorescence scan (AID 1110); conditions: LEFTY2 binding, higher = more signal
[14] = biological target: Calmodulin-1 (Homo sapiens) (UniProt P0DP23); test: CALM1 binders on microarrays, EGTA buffer, profiling panel, biochemical, small-molecule microarray, Cy5-labelled CALM1 (AID 1111); conditions: Cy5-CALM1 binding fluorescence, higher = more signal;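 further: labelled calmodulin applied in Tris saline Tween buffer holding calcium plus EGTA and DTT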
[15] = biological target: Calmodulin-1 (Homo sapiens) (UniProt P0DP23); test: calcium-bound CALM1 binders on microarrays, profiling panel, artefact control for SMM control-protein annotation, biochemical, small-molecule microarray, Cy5-labelled CALM1, plus calcium (AID 1112); conditions: Cy5-CALM1 binding fluorescence, higher = more signal;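 further: score merges spot fluorescence with signal to noise from triplicate slides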
[16] = small-molecule microarray binders of probe aWnt5a, primary screen, biochemical, biotinylated probe, 635/667 nm fluorescence (AID 1113); conditions: higher = more signal;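 further: score merges 667 nm fluorescence intensity with signal-to-noise per printed feature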
[17] = small-molecule microarray binders of probe aShh, primary screen, biochemical, biotinylated probe, 635/667 nm fluorescence (AID 1114); conditions: higher = more signal;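 further: probe is biotin-labelled aShh protein from a stem cell growth factor screen; measures binding of labelled protein to compounds printed on the slide; score merges feature fluorescence at 667 nm with signal-to-noise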
[18] = small-molecule microarray binders of probe aNog, primary screen, biochemical, biotinylated probe, 635/667 nm fluorescence (AID 1115); conditions: higher = more signal;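 further: probe is biotinylated aNog protein used at 0.15 µg/mL for 1 h at 4 C; z-score combines 667 nm fluorescence of each spot with its signal to noise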
[19] = biological target: Torsin-1A-interacting protein 1 (Homo sapiens) (UniProt Q5JTV8); test: LAP1 binders from COS7 cell lysate, primary screen, small-molecule microarray, 635/667 nm fluorescence (AID 1116); conditions: COS7-hLAP1 lysate binding, 635 nm fluorescence, higher = more signal
[20] = biological target: Alpha-bungarotoxin (Bungarus multicinctus) (UniProt P60615); test: alpha-bungarotoxin binders on microarray, profiling panel, artefact control for SMM control protein annotation, biochemical, small-molecule microarray, Alexa647 label, 635/667 nm fluorescence (AID 1117); conditions: alpha-BTX-A647 binding fluorescence, higher = more signal
Sequence of Alpha-bungarotoxin (Bungarus multicinctus) (P60615 whole entry, looked up): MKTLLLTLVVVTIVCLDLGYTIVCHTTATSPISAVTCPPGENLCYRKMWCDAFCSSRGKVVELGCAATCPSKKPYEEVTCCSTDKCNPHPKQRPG

Sequence of Epidermal growth factor receptor (Homo sapiens) (P00533 whole entry, looked up): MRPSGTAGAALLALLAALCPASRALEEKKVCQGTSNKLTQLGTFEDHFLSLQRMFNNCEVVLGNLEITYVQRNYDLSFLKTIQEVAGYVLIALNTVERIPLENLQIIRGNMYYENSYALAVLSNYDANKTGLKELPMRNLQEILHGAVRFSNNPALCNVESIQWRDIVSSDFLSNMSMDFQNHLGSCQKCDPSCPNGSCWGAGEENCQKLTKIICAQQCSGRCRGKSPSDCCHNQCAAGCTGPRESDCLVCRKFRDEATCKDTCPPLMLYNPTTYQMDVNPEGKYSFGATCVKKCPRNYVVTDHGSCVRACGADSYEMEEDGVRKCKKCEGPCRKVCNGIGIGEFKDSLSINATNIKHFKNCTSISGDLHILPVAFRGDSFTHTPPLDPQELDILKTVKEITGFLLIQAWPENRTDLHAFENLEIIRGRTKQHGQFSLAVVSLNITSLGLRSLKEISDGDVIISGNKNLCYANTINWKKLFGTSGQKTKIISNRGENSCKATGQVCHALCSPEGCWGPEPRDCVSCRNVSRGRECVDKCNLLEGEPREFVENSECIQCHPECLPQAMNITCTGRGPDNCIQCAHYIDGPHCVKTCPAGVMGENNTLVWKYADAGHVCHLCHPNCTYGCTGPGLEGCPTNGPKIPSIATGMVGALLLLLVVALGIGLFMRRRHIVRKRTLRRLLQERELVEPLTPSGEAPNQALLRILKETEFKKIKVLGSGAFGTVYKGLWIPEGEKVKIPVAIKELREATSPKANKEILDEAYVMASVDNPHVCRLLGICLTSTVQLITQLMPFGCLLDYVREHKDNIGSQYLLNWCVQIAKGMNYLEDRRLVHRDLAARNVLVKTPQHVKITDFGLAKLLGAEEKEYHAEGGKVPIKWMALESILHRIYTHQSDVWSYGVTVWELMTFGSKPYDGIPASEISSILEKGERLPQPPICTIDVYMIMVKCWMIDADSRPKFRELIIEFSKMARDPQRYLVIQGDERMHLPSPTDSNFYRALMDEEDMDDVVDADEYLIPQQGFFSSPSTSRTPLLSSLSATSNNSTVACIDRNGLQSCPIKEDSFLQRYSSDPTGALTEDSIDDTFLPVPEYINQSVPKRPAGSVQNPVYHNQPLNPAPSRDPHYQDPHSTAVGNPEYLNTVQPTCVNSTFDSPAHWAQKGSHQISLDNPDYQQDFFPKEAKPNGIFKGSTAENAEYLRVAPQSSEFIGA
Sequence of Fibroblast growth factor 10 (Homo sapiens) (O15520 whole entry, looked up): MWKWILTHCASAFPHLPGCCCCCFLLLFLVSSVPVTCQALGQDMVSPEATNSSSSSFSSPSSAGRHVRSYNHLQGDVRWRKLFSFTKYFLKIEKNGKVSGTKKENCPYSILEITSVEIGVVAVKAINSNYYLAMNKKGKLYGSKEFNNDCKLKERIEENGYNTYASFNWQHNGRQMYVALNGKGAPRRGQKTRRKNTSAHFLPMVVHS
Sequence of Left-right determination factor 2 (Homo sapiens) (O00292 whole entry, looked up): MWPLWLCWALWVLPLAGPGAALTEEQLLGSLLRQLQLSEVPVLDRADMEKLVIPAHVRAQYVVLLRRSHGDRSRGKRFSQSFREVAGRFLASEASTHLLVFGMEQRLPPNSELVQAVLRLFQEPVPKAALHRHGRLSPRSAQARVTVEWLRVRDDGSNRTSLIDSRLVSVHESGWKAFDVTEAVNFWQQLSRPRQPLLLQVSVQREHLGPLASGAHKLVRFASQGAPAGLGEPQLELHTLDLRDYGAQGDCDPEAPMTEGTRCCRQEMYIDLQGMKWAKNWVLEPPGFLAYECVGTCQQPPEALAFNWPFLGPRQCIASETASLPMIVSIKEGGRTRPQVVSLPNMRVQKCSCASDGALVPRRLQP
Sequence of Dickkopf-related protein 1 (Homo sapiens) (O94907 whole entry, looked up): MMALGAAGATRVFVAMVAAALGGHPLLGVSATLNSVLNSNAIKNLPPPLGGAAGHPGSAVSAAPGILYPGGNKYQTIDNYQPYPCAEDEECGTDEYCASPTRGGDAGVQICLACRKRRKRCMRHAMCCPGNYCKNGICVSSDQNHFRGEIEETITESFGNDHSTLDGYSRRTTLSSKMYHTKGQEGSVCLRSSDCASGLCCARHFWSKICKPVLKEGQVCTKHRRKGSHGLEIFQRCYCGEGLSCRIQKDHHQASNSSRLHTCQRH
Sequence of Follistatin-related protein 3 (Homo sapiens) (O95633 whole entry, looked up): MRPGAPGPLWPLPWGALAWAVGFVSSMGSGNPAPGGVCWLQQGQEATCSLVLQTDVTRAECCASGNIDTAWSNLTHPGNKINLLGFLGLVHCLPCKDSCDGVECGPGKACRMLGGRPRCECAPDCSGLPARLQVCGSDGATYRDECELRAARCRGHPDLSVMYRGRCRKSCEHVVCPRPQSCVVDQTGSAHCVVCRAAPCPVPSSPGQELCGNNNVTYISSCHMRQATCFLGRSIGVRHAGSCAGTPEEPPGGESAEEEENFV
Sequence of Torsin-1A-interacting protein 1 (Homo sapiens) (Q5JTV8 whole entry, looked up): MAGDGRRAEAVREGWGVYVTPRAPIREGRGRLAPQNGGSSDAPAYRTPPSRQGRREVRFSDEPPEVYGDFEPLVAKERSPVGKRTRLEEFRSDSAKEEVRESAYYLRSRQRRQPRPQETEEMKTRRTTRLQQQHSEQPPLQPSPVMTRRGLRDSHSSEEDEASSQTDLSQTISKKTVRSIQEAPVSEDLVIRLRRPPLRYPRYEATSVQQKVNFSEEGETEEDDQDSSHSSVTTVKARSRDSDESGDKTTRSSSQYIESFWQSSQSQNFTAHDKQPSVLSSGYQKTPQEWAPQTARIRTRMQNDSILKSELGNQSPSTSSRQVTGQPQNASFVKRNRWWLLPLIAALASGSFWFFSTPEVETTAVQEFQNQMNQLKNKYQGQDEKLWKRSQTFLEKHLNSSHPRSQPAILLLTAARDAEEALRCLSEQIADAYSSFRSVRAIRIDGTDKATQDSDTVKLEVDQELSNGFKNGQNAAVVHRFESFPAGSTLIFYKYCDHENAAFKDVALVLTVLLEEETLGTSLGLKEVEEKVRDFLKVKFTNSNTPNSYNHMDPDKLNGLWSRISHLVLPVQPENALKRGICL

SMILES | composite z-score [1] | composite z-score [2] | composite z-score [3] | z-score [4] | composite z-score [5] | composite z-score [6] | composite z-score [7] | composite z-score [8] | composite z-score [9] | composite z-score [10] | composite z-score [11] | z-score [12] | composite z-score [13] | composite z-score [14] | composite z-score [15] | composite z-score [16] | composite z-score [17] | composite z-score [18] | composite z-score [19] | composite z-score [20]
C=C(/C(=C/C[C@@H](OC(C)=O)c1ccc(OCCO)cc1)c1cc(C(=O)OC)ccc1OC)C(C)C | 1.28 | 0.0968 | 0.0396 | 0.0641 (inactive) | 1.08 | 0.263 | -0.461 | 0.231 | 0.328 | 0.59 | -0.544 | -0.161 | 0.354 | 0.0164 | -0.258 | -0.181 | -0.0769 | -0.237 | 0.651 | 1.31
O=C1C2C=CC(C(O)c3ccc(I)cc3)N(Nc3ccccc3)C2C(=O)N1c1ccccc1 (stereo not given) | 1.1 | 1.06 | 1.21 | 0.189 (inactive) | 0.455 | 1.29 | 0.0244 | 0.859 | 0.263 | 1.06 | 0.898 | 0.0376 | 0.0988 | 2.51 | 1.2 | -0.0399 | 0.184 | 1.4 | 1.83 | 1.71
CCOC(=O)C1=CC[C@@H](c2ccccc2)N(S(=O)(=O)c2ccc(C)cc2)[C@H]1c1cccc(OC)c1 | 0.389 | 0.708 | 0.244 | -0.937 (inactive) | 0.425 | 0.897 | 0.197 | 0.549 | 0.135 | 0.949 | 1.09 | -1.96 | 0.177 | 0.0295 | 0.622 | 0.0422 | 0.0898 | 0.266 | 0.854 | 1.3
O=C1C[C@@](C(=O)NCc2ccccc2)(c2ccc([N+](=O)[O-])cc2)[C@@H](c2ccc(CO)cc2I)N1CC12CC3CC(CC(C3)C1)C2 | 1.05 | -0.0517 | 0.214 | -0.218 (inactive) | 1.31 | 0.794 | 0.547 | 1.44 | 0.578 | -0.0204 | 1.39 | -3.32 | 0.591 | 0.387 | 0.0818 | -0.0529 | -0.152 | -0.131 | 0.903 | 1.02
COC(=O)[C@@]1(Cc2ccc(F)cc2)[C@H]2c3cc(C(=O)N4CCCC4)n(CC4CC4)c3C[C@H]2CN1C(=O)c1ccccc1 | 1.4 | 1.15 | 1.3 | -0.761 (inactive) | 0.692 | 0.621 | 0.915 | 0.466 | 0.0587 | 0.789 | 1.39 | -1.94 | 1.29 | 2.43 | 0.701 | 0.0139 | 0.184 | 1.96 | 1.22 | 1.33
COc1ccc(CCNC(=O)[C@@]2(Cc3ccccc3I)c3ccccc3C(=O)N(Cc3ccccc3Cl)[C@H]2c2ccc(CO)cc2)cc1 | 1.79 | 0.316 | 0.646 | -1.55 (inactive) | 0.202 | -0.181 | -0.662 | -0.407 | -0.735 | 0.0137 | -0.542 | -2.44 | -0.818 | 0.331 | 0.354 | 0.0718 | 0.235 | 0.371 | 0.589 | -0.0759
COCCOC(=O)N1C(=O)[C@@]2(c3cc(C#CC4=CCCCC4)ccc31)[C@H](C(=O)N1CCCCCCC1)[C@H]1C(=O)O[C@H](c3ccccc3)[C@H](c3ccccc3)N1[C@@H]2c1ccc(OCCO)cc1 | 1.23 | 0.977 | 0.734 | -0.611 (inactive) | 1.03 | 1.17 | 0.825 | 1.23 | 0.835 | 1.43 | 1.18 | -2.08 | 0.654 | 1.02 | 1.04 | 0.302 | 0.936 | -0.412 | 1.05 | 0.845
COc1ccc(NC(=O)O[C@H]2[C@@H]3OC(=O)[C@H](Cc4cccc(Br)c4)C/C=C/C[C@@H](Cc4cccc(Br)c4)C(=O)O[C@H]3[C@@H](OC)O[C@@H]2CO)cc1 | 1.31 | 0.13 | 0.387 | 0.044 (inactive) | 0.638 | 0.475 | 0.4 | 0.324 | 0.142 | 0.735 | 0.277 | 0.714 | 0.601 | 0.492 | -0.062 | -0.027 | 0.235 | 0.325 | 0.882 | 0.526
